In PubChem BioAssay AID1903 (Southern Research Specialized Biocontainment Screening …, 2009):
Out of some 310,000 compounds screened, about 1,200 (0.39%) were called active. No rule for the calls is given here. A selection follows. Measured potencies and affinities stand elsewhere.

molecular target: Large T antigen (Simian virus 40) (UniProt P03070); assay: SV40 large T antigen inhibitors, biochemical (AID 1903); settings: SV40 large T antigen ATPase/helicase inhibition assay; at 20 µM; stronger effect = higher value
Sequence (P03070 whole entry, looked up): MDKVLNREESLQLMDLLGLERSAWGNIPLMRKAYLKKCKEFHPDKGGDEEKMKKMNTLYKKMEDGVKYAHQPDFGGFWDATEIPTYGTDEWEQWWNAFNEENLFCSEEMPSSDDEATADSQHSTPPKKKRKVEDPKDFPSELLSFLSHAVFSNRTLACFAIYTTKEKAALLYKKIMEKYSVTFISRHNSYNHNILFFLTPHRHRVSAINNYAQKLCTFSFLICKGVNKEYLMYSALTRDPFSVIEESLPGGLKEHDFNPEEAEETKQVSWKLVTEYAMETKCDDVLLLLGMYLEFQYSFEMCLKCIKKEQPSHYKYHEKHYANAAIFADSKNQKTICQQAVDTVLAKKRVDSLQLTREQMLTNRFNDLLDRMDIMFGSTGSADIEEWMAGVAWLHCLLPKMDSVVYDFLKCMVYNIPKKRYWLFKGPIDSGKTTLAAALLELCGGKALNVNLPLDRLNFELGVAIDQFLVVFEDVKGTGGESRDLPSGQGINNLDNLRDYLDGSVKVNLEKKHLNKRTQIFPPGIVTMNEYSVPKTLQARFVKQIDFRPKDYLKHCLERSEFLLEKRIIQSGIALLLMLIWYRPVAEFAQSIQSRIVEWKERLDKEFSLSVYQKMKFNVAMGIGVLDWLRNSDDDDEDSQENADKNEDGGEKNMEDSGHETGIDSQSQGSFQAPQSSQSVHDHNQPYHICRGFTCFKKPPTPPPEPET

inhibition, inactive:
COc1ccccc1/C=C/C(=O)N1CCCC1 16.6%
Cn1cc([N+](=O)[O-])c(C(=O)NC2CCCCCCC2)n1 11.7%
CCOc1cc(N2CCOCC2)c(OCC)cc1NC(C)C(=O)N1CCN(CC)CC1 (stereo not drawn) 4.25%
CCOc1cc(N2CCOCC2)c(OCC)cc1NS(=O)(=O)c1cc(NC(C)=O)ccc1OC 9.72%
O=S(=O)(Nc1ccc(N2CCOCC2)cc1)c1ccc(Cl)s1 36.6%
CCOc1cc(N2CCOCC2)c(OCC)cc1NC(=O)C(C)C 5.9%
COc1ccccc1CNC(=O)C(CC(C)C)NC(=O)C1CCC(C)CC1 (stereo not drawn) 12.9%
COc1ccc(/C=N/NC(=O)Cc2csc(Nc3cccc(C(F)(F)F)c3)n2)c(OC)c1 4.64%
CCOC(=O)C1Nc2ccc(Br)cc2C2C=CCC12 (stereo not drawn) 7%
O=C(O)C1Nc2c(C(F)(F)F)ccc(Cl)c2C2C=CCC12 (stereo not drawn) 17.1%
O=C(O)C1Nc2c(C(=O)N3CCOCC3)cccc2C2C=CCC12 (stereo not drawn) 34.2%
CCOC(=O)C1Nc2c(F)cc(C)cc2C2C=CCC12 (stereo not drawn) 26%
CCNc1ccc(C(=O)OCC)cc1NC(=O)c1cccc(S(=O)(=O)N(C)c2ccccc2)c1 -1.52%
CC1CN(CCOCCSc2ccccc2)CC(C)O1 (stereo not drawn) -2.63%
COC(=O)CNc1cc(S(=O)(=O)N2CCCCC2)ccc1Oc1cccc(C)c1 5.08%
COc1ccc(Cn2c(-c3ccc(OC)cc3)nc3c(c(=O)c4ccccc4n3C)c2=O)cc1 4.69%
c1ccc2c(NCCCN3CCOCC3)c3ccccc3nc2c1 3.76%
Cc1csc2c(NCCCN3CCOCC3)ncnc12 5.93%
CCCc1nc2ccccc2c(=O)n1/N=C/c1ccccc1O -9.27%
O=C(O)COc1ccc(/C=N/n2c(COc3ccccc3)nc3ccccc3c2=O)cc1 1.95%
COc1ccc(/C=N/n2c(COc3ccccc3)n[nH]c2=S)cc1OC 32.6%
CCCc1nc2ccccc2c(=O)n1/N=C/c1ccc(O)cc1 6.26%
CCOc1cc(/C=N/n2c(COc3ccccc3)n[nH]c2=S)ccc1O 19.9%
O=c1c2ccccc2nc(COc2ccccc2)n1/N=C/c1ccc(O)cc1O 5.35%
O=C1COc2ccc(C(=O)COC(=O)c3cc(S(=O)(=O)NCc4ccccc4)ccc3O)cc2N1 13%
Cc1cc(Cl)ccc1NC(=O)CN1C(=O)NC2(CCCc3ccccc32)C1=O (stereo not drawn) 25.2%
CCOC(=O)CN1C(=O)SC(CC(=O)Nc2nccs2)C1=O (stereo not drawn) 2.87%
O=C(COC(=O)Cc1ccccc1F)NNC(=O)c1ccc([N+](=O)[O-])cc1 22.7%
FC(F)Oc1ccc(-n2cc(-c3ccccc3)[n+]3c2CCCCC3)cc1 10.7%
COc1ccccc1NC(=S)N1CCN(c2cccc(C)c2C)CC1 -4.85%
COc1ccccc1NS(=O)(=O)c1ccc(O)cc1 7.04%
O=C(O)CN1C(=O)S/C(=C\c2cccnc2)C1=O 16.2%
O=C(CCc1nnc(-c2ccsc2)o1)NCc1ccccc1OC(F)(F)F 3.5%
CN(C)S(=O)(=O)c1ccc(NC(=O)c2ccccn2)cc1 -5.42%
O=C(NCc1ccco1)C1CC(=O)N(c2ccc(Cl)cc2)C1 (stereo not drawn) -4.21%
O=C(NCc1ccco1)C1CC(=O)N(c2ccc(F)cc2)C1 (stereo not drawn) 9.04%
[O-][n+]1ccccc1/C=C/c1ccccc1 7.12%
[O-][n+]1ccccc1SCc1ccccc1 10.4%
COc1ccc(NC(=O)C2CCN(S(=O)(=O)c3cccc4nonc34)CC2)c(OC)c1 10.9%
CC1CCN(CCCCOc2ccc([N+](=O)[O-])cc2)CC1 20.7%
O=C(CN1CCCN(Cc2ccc(F)cc2)S1(=O)=O)NC1CCCC1 1.85%
O=C(Nc1ccc(Cl)cc1)NC1CCCCC1 0.423%
Cc1ccc(NC(=O)NC2CCCCCCC2)cc1 3.82%
O=C(c1ccc2c(c1)OCO2)N1CCC2(CC1)Oc1ccc(Cl)cc1C(=O)C21CC(c2cccnc2)=NO1 (stereo not drawn) 6.56%
O=C(CCn1c(=O)oc2ccccc21)Nc1cccc(Cl)c1 6.5%
O=C(CCn1c(=O)oc2cc(Cl)ccc21)Nc1ccc(N2CCOCC2)cc1 12.7%
CCCCN(C(=O)c1ccc(S(=O)(=O)N2CCCC2)cc1)C1CCS(=O)(=O)C1 (stereo not drawn) 2.38%
O=C(COc1ccc(Br)cc1)NNC(=S)NCc1ccccc1 15%
COC(=O)/C(C#N)=C1/C=Cc2ccccc2N1 9.95%
O=S1c2ccccc2Nc2ccccc21 8.27%
OC[C@H]1OC(O)[C@@H](O)[C@@H](O)[C@@H]1O (stereo partly drawn) 12.2%
O=C(CSc1ccccc1C(=O)O)NC12CC3CC(CC(C3)C1)C2 7.17%
O=C(Cn1nc(C(=O)O)c2ccccc2c1=O)NC12CC3CC(CC(C3)C1)C2 3.68%
N#Cc1ccsc1NC(=O)CN1CCN(S(=O)(=O)c2ccc3ccccc3c2)CC1 -5.22%
O=C(CCc1c[nH]c2ccccc12)NC(Cc1c[nH]c2ccccc12)C(=O)O (stereo not drawn) 11.4%
CNC(=O)c1ccccc1Sc1ccccc1CO 10.3%
NNC(=O)c1ccccc1CO 3.38%
O=[N+]([O-])c1cccc(/C=N/N2CCN(c3ccccn3)CC2)c1 15.9%
COc1ccccc1CNC(=O)c1ccccc1C(=O)NC(CC(C)C)C(=O)NCc1ccccc1OC (stereo not drawn) 14%
CCCCNC(=O)CCCCn1c(=S)[nH]c2c([nH]c3ccc(OC)cc32)c1=O 9.54%
COc1ccc2[nH]c3c(=O)n(CCCCCC(=O)NCCC(C)C)c(=S)[nH]c3c2c1 5.88%
CCCNC(=O)CCCCn1c(=S)[nH]c2c([nH]c3ccc(OC)cc32)c1=O 10.7%
COc1ccc2[nH]c3c(=O)n(CCCCC(=O)NCCC(C)C)c(=S)[nH]c3c2c1 9.9%
